# The supplement of paper PMC12282887
# ± gives the standard deviation of the averaged measurements.
# Columns and labels:
# Assay in all cases: promoter activity interaction Z-score (Lux/OD deviation from empty-vector control); higher = stronger promoter induction by the compound
# [1] = test system: E. coli BW25113 acrABp lux reporter
# Summary of the method: (§1)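 Low-copy luxCDABE promoter reporters were carried by E. coli BW25113, either wild type or lacking one of three genes, grown in 40 µl LB Lennox in 384-well plates at 37°C. Each compound was run at four 1:2 dilutions in biological duplicates, with OD600 and luminescence read every 30 min for 12 h. Integration used 0–8 h for wild type and 1–9 h for deletion strains, and wells under 10% of the median growth value were removed. Luminescence normalised to growth was fitted against a control, and the Z-transformed residual is the score.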
# [2] = test system: E. coli BW25113 marRABp lux reporter
# Summary of the method: as §1
# [3] = test system: E. coli BW25113 micFp lux reporter
# Summary of the method: as §1
# [4] = test system: E. coli BW25113 ompFp lux reporter
# Summary of the method: as §1
# [5] = test system: E. coli BW25113 robp lux reporter
# Summary of the method: as §1
# [6] = test system: E. coli BW25113 soxSp lux reporter
# Summary of the method: as §1
# [7] = test system: E. coli BW25113 tolCp lux reporter
# Summary of the method: as §1
# [8] = 1329.2 µg/ml, genetic background: wild type
# [9] = 1329.2 µg/ml, genetic background: ΔmarA
# [10] = 1329.2 µg/ml, genetic background: Δrob
# [11] = 1329.2 µg/ml, genetic background: ΔsoxS
# [12] = 2658.5 µg/ml, genetic background: wild type
# [13] = 2658.5 µg/ml, genetic background: ΔmarA
# [14] = 2658.5 µg/ml, genetic background: Δrob
# [15] = 2658.5 µg/ml, genetic background: ΔsoxS
# [16] = 5317 µg/ml, genetic background: wild type
# [17] = 5317 µg/ml, genetic background: ΔmarA
# [18] = 5317 µg/ml, genetic background: Δrob
# [19] = 5317 µg/ml, genetic background: ΔsoxS
# [20] = 10634 µg/ml, genetic background: wild type
# [21] = 10634 µg/ml, genetic background: ΔmarA
# [22] = 10634 µg/ml, genetic background: ΔsoxS
smiles,measurement,setting,value
CCN(CC)CCOC(=O)c1ccc(N)cc1 [Procaine],promoter activity interaction Z-score,[1]; [8],-0.662 ± 0.28
same,promoter activity interaction Z-score,[1]; [9],-0.602 ± 0.28
same,promoter activity interaction Z-score,[1]; [10],-0.872 ± 0.16
same,promoter activity interaction Z-score,[1]; [11],-0.805 ± 0.27
same,promoter activity interaction Z-score,[1]; [12],-0.675 ± 0.27
same,promoter activity interaction Z-score,[1]; [13],-0.191 ± 0.011
same,promoter activity interaction Z-score,[1]; [14],-0.754 ± 0.019
same,promoter activity interaction Z-score,[1]; [15],-0.807 ± 0.058
same,promoter activity interaction Z-score,[1]; [16],-0.798 ± 0.5
same,promoter activity interaction Z-score,[1]; [17],0.353 ± 0.5
same,promoter activity interaction Z-score,[1]; [18],-0.739 ± 0.25
same,promoter activity interaction Z-score,[1]; [19],-1.88 ± 0.78
same,promoter activity interaction Z-score,[1]; [20],-0.735 ± 0.28
same,promoter activity interaction Z-score,[1]; [21],-0.543 ± 0.93
same,promoter activity interaction Z-score,[1]; [22],-1.22 ± 0.13
same,promoter activity interaction Z-score,[2]; [8],0.474 ± 0.19
same,promoter activity interaction Z-score,[2]; [9],1.13 ± 0.098
same,promoter activity interaction Z-score,[2]; [10],-0.044 ± 0.24
same,promoter activity interaction Z-score,[2]; [11],0.558 ± 0.086
same,promoter activity interaction Z-score,[2]; [12],0.562 ± 0.12
same,promoter activity interaction Z-score,[2]; [13],1.42 ± 0.24
same,promoter activity interaction Z-score,[2]; [14],-0.0229 ± 0.4
same,promoter activity interaction Z-score,[2]; [15],0.555 ± 0.11
same,promoter activity interaction Z-score,[2]; [16],0.94 ± 0.094
same,promoter activity interaction Z-score,[2]; [17],2.128 ± 0.015
same,promoter activity interaction Z-score,[2]; [18],0.0444 ± 0.17
same,promoter activity interaction Z-score,[2]; [19],0.444 ± 0.23
same,promoter activity interaction Z-score,[2]; [20],1.63 ± 0.15
same,promoter activity interaction Z-score,[2]; [21],2.15 ± 0.55
same,promoter activity interaction Z-score,[2]; [22],2.04 ± 0.25
same,promoter activity interaction Z-score,[3]; [8],0.885 ± 0.053
same,promoter activity interaction Z-score,[3]; [9],0.505 ± 0.026
same,promoter activity interaction Z-score,[3]; [10],0.103 ± 0.024
same,promoter activity interaction Z-score,[3]; [11],1.88 ± 0.031
same,promoter activity interaction Z-score,[3]; [12],1.93 ± 1.1
same,promoter activity interaction Z-score,[3]; [13],0.738 ± 0.027
same,promoter activity interaction Z-score,[3]; [14],0.206 ± 0.083
same,promoter activity interaction Z-score,[3]; [15],3.42 ± 0.14
same,promoter activity interaction Z-score,[3]; [16],2.99 ± 1
same,promoter activity interaction Z-score,[3]; [17],0.535 ± 0.11
same,promoter activity interaction Z-score,[3]; [18],0.692 ± 0.16
same,promoter activity interaction Z-score,[3]; [19],3.95 ± 0.25
same,promoter activity interaction Z-score,[3]; [20],4.96 ± 1.1
same,promoter activity interaction Z-score,[3]; [21],0.433 ± 0.12
same,promoter activity interaction Z-score,[3]; [22],1.99 ± 0.39
same,promoter activity interaction Z-score,[4]; [8],-1.52 ± 0.52
same,promoter activity interaction Z-score,[4]; [9],-1.23 ± 0.023
same,promoter activity interaction Z-score,[4]; [10],-1 ± 0.25
same,promoter activity interaction Z-score,[4]; [11],-1.06 ± 0.18
same,promoter activity interaction Z-score,[4]; [12],-1.95 ± 0.51
same,promoter activity interaction Z-score,[4]; [13],-1.57 ± 0.11
same,promoter activity interaction Z-score,[4]; [14],-1.23 ± 0.6
same,promoter activity interaction Z-score,[4]; [15],-2.1 ± 0.11
same,promoter activity interaction Z-score,[4]; [16],-2.79 ± 0.89
same,promoter activity interaction Z-score,[4]; [17],-2.57 ± 0.088
same,promoter activity interaction Z-score,[4]; [18],-2.71 ± 0.78
same,promoter activity interaction Z-score,[4]; [19],-3.43 ± 0.31
same,promoter activity interaction Z-score,[4]; [20],-3.06 ± 0.97
same,promoter activity interaction Z-score,[4]; [21],-3.26 ± 0.22
same,promoter activity interaction Z-score,[4]; [22],-2.71 ± 0.13
same,promoter activity interaction Z-score,[5]; [8],-0.965 ± 0.38
same,promoter activity interaction Z-score,[5]; [9],-0.355 ± 0.47
same,promoter activity interaction Z-score,[5]; [10],-0.376 ± 0.3
same,promoter activity interaction Z-score,[5]; [11],-0.451 ± 0.9
same,promoter activity interaction Z-score,[5]; [12],-0.714 ± 0.31
same,promoter activity interaction Z-score,[5]; [13],-0.386 ± 0.2
same,promoter activity interaction Z-score,[5]; [14],-0.635 ± 0.58
same,promoter activity interaction Z-score,[5]; [15],-1.84 ± 0.3
same,promoter activity interaction Z-score,[5]; [16],-0.969 ± 0.17
same,promoter activity interaction Z-score,[5]; [17],-0.0415 ± 0.013
same,promoter activity interaction Z-score,[5]; [18],-1.1 ± 0.3
same,promoter activity interaction Z-score,[5]; [19],-1.99 ± 0.064
same,promoter activity interaction Z-score,[5]; [20],-0.708 ± 0.78
same,promoter activity interaction Z-score,[5]; [21],-0.129 ± 0.82
same,promoter activity interaction Z-score,[5]; [22],-0.881 ± 1.3
same,promoter activity interaction Z-score,[6]; [8],0.403 ± 0.099
same,promoter activity interaction Z-score,[6]; [9],0.609 ± 0.067
same,promoter activity interaction Z-score,[6]; [10],0.838 ± 0.31
same,promoter activity interaction Z-score,[6]; [11],0.324 ± 0.23
same,promoter activity interaction Z-score,[6]; [12],0.281 ± 0.23
same,promoter activity interaction Z-score,[6]; [13],1.06 ± 0.17
same,promoter activity interaction Z-score,[6]; [14],1.61 ± 0.96
same,promoter activity interaction Z-score,[6]; [15],0.224 ± 0.071
same,promoter activity interaction Z-score,[6]; [16],0.719 ± 0.53
same,promoter activity interaction Z-score,[6]; [17],1.68 ± 0.037
same,promoter activity interaction Z-score,[6]; [18],1.63 ± 0.81
same,promoter activity interaction Z-score,[6]; [19],0.114 ± 0.72
same,promoter activity interaction Z-score,[6]; [20],0.878 ± 0.58
same,promoter activity interaction Z-score,[6]; [21],1.37 ± 0.74
same,promoter activity interaction Z-score,[6]; [22],-0.539 ± 1.1
same,promoter activity interaction Z-score,[7]; [8],0.541 ± 0.79
same,promoter activity interaction Z-score,[7]; [9],-0.042 ± 0.17
same,promoter activity interaction Z-score,[7]; [10],0.413 ± 1.2
same,promoter activity interaction Z-score,[7]; [11],-0.32 ± 1.4
same,promoter activity interaction Z-score,[7]; [12],0.257 ± 0.23
same,promoter activity interaction Z-score,[7]; [13],-0.2 ± 0.34
same,promoter activity interaction Z-score,[7]; [14],0.54 ± 1.8
same,promoter activity interaction Z-score,[7]; [15],-0.137 ± 0.1
same,promoter activity interaction Z-score,[7]; [16],-1.14 ± 0.3
same,promoter activity interaction Z-score,[7]; [17],-0.284 ± 0.59
same,promoter activity interaction Z-score,[7]; [18],-0.2 ± 0.18
same,promoter activity interaction Z-score,[7]; [19],0.786 ± 1
same,promoter activity interaction Z-score,[7]; [20],2.42 ± 2.2
same,promoter activity interaction Z-score,[7]; [21],1.73 ± 2.4
same,promoter activity interaction Z-score,[7]; [22],0.696
